Rows were chosen to be rich in hits. Some 11% of all compounds tested hit in one or more screens of this group.
ALDH1A1 block = qHTS Assay for Inhibitors of Aldehyde Dehydrogenase 1 (ALDH1A1); Aldehyde dehydrogenase 1A1 (Homo sapiens), P00352; Purified ALDH1A1, NADH fluorescence, propionaldehyde substrate; Potency, µM (doses to about 75.3 µM), usual class: inhibitors; 7.3% of 220,000 active
HPGD inh = qHTS Assay for Inhibitors of HPGD (15-Hydroxyprostaglandin Dehydrogenase); Potency, µM, actives largely listed as inhibitors; 4.3% of 150,000 active; purified HPGD, NADH fluorescence kinetic, PGE2 substrate; AID 894, 2007
Target sequence (P15428 whole entry, looked up): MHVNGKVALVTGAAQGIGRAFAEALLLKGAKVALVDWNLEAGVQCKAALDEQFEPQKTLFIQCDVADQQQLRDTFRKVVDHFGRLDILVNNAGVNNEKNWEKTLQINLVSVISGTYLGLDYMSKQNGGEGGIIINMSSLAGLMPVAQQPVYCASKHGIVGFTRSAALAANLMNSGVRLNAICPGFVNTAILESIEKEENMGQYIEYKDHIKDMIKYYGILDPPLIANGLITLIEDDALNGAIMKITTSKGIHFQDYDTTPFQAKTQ
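NADH formation kinetics: reaction with 30 uM PGE2 and 1 mM NAD+ (final), 20 nM enzyme, Tris-HCl pH 8 with Tween 20, after 15 min compound preincubation at room temperature. Fluorescence change, last versus first of five reads.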
PNC inhibitor = High Content Assay for Compounds that inhibit the Assembly of the Perinucleolar Compartment; PC3M PTB-GFP, PNC prevalence imaging, 16 h; stronger effect = lower value; activity change (PNC), negative = inhibition, % at 10 µM; 3.1% of 140,000 active; AID 2417, 2010;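 active = readout at or below -70, meaning at least 70% loss of cells showing the perinucleolar compartment, a nuclear body marking cancer cells; inconclusive = readout between -30 and a set limit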
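Compounds are pinned in duplicate onto adhered PC3M cells stably expressing GFP-tagged PTB and incubated 16 h at 37 C. Cells are then fixed, nuclei stained with Hoechst, and PNC-positive cells counted.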
Each line names hits and unclear results; the compound was inactive in the other large screens. Unless noted, calls come from the whole dose curve; as a rule, active = well fitted inhibition curve with a large enough effect (not every such curve was filed as active); inconclusive = small, poorly fitted or top-dose-only effect, or another doubt; inactive = no such curve, though single readings can be large or run the other way.

O=C1CC(c2ccccc2F)c2cc3c(cc2N1)CCC3 (stereo unspecified)	none
Cc1cccc(-c2ccc(C=Nc3c(C)n(C)n(-c4ccccc4)c3=O)o2)c1	ALDH1A1 block 11µM
c1ccc(-n2ncc3c(N4CCCCC4)ncnc32)cc1	ALDH1A1 block inconclusive, HPGD inh 17.8µM
CN1CCN(NC(=O)CN2C(=O)/C(=C/c3ccccc3Cl)SC2=S)CC1	ALDH1A1 block inconclusive, HPGD inh 13µM
COC(=O)c1ccccc1NC(=O)CSc1nnnn1C1CCCCC1	ALDH1A1 block inconclusive
CC(=O)c1ccc(N2Cc3ccccc3C3(CCOCC3)C2=N)cc1	none (no result: HPGD inh, PNC inhibitor)
Cc1cc(C(=O)NC2CCCCC2)c(C)n1-c1ccc(F)cc1	ALDH1A1 block 14.1µM, HPGD inh 4.47µM, PNC inhibitor inconclusive
CCn1c2ccccc2c2cc(N)ccc21	ALDH1A1 block inconclusive, HPGD inh inconclusive
Cc1ccc(-c2cc(C(=O)N/N=C/C=C/c3ccccc3)n[nH]2)s1	ALDH1A1 block inconclusive, HPGD inh 32µM
O=C(NNc1cccc(Cl)n1)Nc1ccccc1Cl	none
CCOc1cc(C2C(C#N)=C(N)SC(N)=C2C#N)ccc1OCCN1CCOCC1	ALDH1A1 block 7.94µM, HPGD inh 22.4µM, PNC inhibitor inconclusive
Cc1nc(C)c(C(=O)NNC(=O)c2ccc(Br)cc2)s1	PNC inhibitor inconclusive
Cc1ccccc1OCc1nc2ccccc2c(=O)n1/N=C/c1cccc([N+](=O)[O-])c1	none
C=C1SC(=Nc2c(C)cccc2Cl)N(C(=O)c2sc3ccccc3c2Cl)C12CCCCC2	none (no result: HPGD inh, PNC inhibitor)
NC(=S)NCCCC(N)C(=O)O (stereo unspecified)	ALDH1A1 block 2.5µM (no result: PNC inhibitor)
COc1ccc(-n2c(SCC(=O)NNC(=O)c3ccccc3C)nnc2-c2ccncc2)cc1	none
O=C(Nc1ccccc1)N1CCC2(CC1)CCN(C(=O)c1csnn1)CC2	none (no result: PNC inhibitor)
N#Cc1cccc(NC(=O)N2CC[C@@]3(CCCN(C(=O)c4cc(C(F)(F)F)cc(C(F)(F)F)c4)C3)C2)c1	none (no result: PNC inhibitor)
CCOC(=O)CC(=O)CSc1nc(N)c(C#N)c(-c2ccc(F)cc2)c1C#N	ALDH1A1 block inconclusive (no result: HPGD inh)
C=CCNS(=O)(=O)CC12CCC(CC1=O)C2(C)C (stereo unspecified)	none
CCC(C)(C)NC(=O)C(c1ccncc1)N(Cc1ccc(C)cc1)C(=O)c1csnn1 (stereo unspecified)	PNC inhibitor inconclusive
O=C(Nc1ccccc1Cl)c1ccc(COc2ccc3c(c2)CCC3)cc1	PNC inhibitor inconclusive
C=CC(C1=CC(=O)C(OC)=CC1=O)c1ccc(O)cc1 (stereo unspecified)	none (no result: PNC inhibitor)
Cc1ccccc1-n1c(=O)cc(NCc2ccc3c(c2)OCO3)[nH]c1=O	ALDH1A1 block 14µM
CCOC(=O)N1CCN(C(=O)c2ccccc2CCc2ccccc2)CC1	ALDH1A1 block 6.31µM, PNC inhibitor inconclusive
CC(=O)N1CCc2cc(S(=O)(=O)NC(Cc3ccccc3)C(=O)Nc3cc(C)ccn3)ccc21 (stereo unspecified)	ALDH1A1 block 10µM
CCCCOC(=O)CSc1nc(N)c(C#N)c(-c2ccc(OC)cc2)c1C#N	ALDH1A1 block inconclusive
Cc1ccn2c(CN(C)CCn3nc(C)cc3C)c(C(=O)N3CCCCCC3)nc2c1	none (no result: HPGD inh, PNC inhibitor)
CCOC(=O)CCSc1n[nH]c(=S)s1	ALDH1A1 block 1.8µM (no result: HPGD inh, PNC inhibitor)
O=C(Nc1ccccc1)N1CCC(c2ccccc2)C1 (stereo unspecified)	none
Cn1c(C(=O)N2CCCC(C(=O)NCCCc3ccccc3)C2)cc2sccc21 (stereo unspecified)	ALDH1A1 block 14.1µM
C=CCn1c(SCC(=O)c2ccc(OC)cc2)nnc1-c1ccc2c(c1)OCO2	none
CC(=O)Oc1ccc2c(C)cc(=O)oc2c1	ALDH1A1 block inconclusive
COc1ccc(C(=O)NC=C2C(=O)OC(C)(C)OC2=O)cc1	ALDH1A1 block 13µM (no result: HPGD inh, PNC inhibitor)
c1ccc(SCCc2ccncc2)cc1	none
COc1ccc(Cn2c(CCC(=O)Nc3ccc(CC#N)cc3)nc3cccnc32)cc1	none
CCN1CCN(C(=O)C(C)Nc2cc(Cl)c(OC)cc2OC)CC1 (stereo unspecified)	none (no result: HPGD inh, PNC inhibitor)
COC(=O)COc1ccc(-c2nn(C)c(=O)c3ccccc23)cc1	PNC inhibitor inconclusive
Cc1cc(C)c(NC(=O)c2sc3nc4c(cc3c2N)C(=O)CC(C)(C)C4)c(C)c1	ALDH1A1 block 0.25µM
CCNC(=S)Nc1ccccc1-c1ccccc1	none
COc1ccccc1-c1cc(C(F)(F)F)nc(S(=O)(=O)CCCC(=O)O)n1	HPGD inh inconclusive
O=C(NCc1cccnc1)c1ccccc1[N+](=O)[O-]	none
CC(Oc1ccccc1F)C(=O)/C=C/N(C)C (stereo unspecified)	HPGD inh 28µM
Cc1c(Cl)cccc1NC(CC(=O)c1ccccc1)C(=O)OCC(=O)c1cccs1 (stereo unspecified)	none (no result: HPGD inh)
COC(=O)C1(C)Nc2ccccc2C(=O)N1c1ccccc1OC (stereo unspecified)	ALDH1A1 block inconclusive, HPGD inh inconclusive
CCN(CC)c1ccc(/C=C/C(=O)c2ccc(Br)cc2)cc1	ALDH1A1 block inconclusive, PNC inhibitor inconclusive
CCCN1C(=O)C(Cc2nc3ccccc3c(=O)n2C)c2ccccc21 (stereo unspecified)	ALDH1A1 block 0.282µM
O=C(CN1CCCCCC1)Nc1ccc(S(=O)(=O)N2CCOCC2)cc1	none (no result: HPGD inh, PNC inhibitor)
COC(=O)c1sc(N)c(C(=O)OC)c1COC(=O)c1c(C)noc1C	HPGD inh 18µM
COc1ccc(CCN2C(=O)N(c3ccc(OC)cc3)C(=O)C2CC(=O)Nc2ccccc2)cc1 (stereo unspecified)	none (no result: HPGD inh, PNC inhibitor)
COc1ccc(C2C(C(C)=O)=C(Nc3ccccc3)CC(C)(O)C2C(C)=O)cc1OC (stereo unspecified)	ALDH1A1 block inconclusive, PNC inhibitor -119
CCOc1ccc(N2C(=O)CC(Sc3ncccn3)C2=O)cc1 (stereo unspecified)	ALDH1A1 block 22µM
C/C(CCc1ccccc1)=N/NC(=O)C(=O)NC(C)c1ccccc1 (stereo unspecified)	none (no result: HPGD inh, PNC inhibitor)
O=C(NCCN1CCOCC1)NC1(C(F)(F)F)Oc2ccc(Cl)cc2O1 (stereo unspecified)	none
COc1ccc(C2C(C(=O)N3CCN(C)CC3)c3cc(OC)c(OC)cc3C(=O)N2C)cc1 (stereo unspecified)	none (no result: HPGD inh, PNC inhibitor)
CCCn1c(Nc2ccccc2C)nc2ccccc21	none
CC(C)[C@H](NS(=O)(=O)c1ccccc1)C(=O)OCC(=O)NC(=O)c1cccn1C	ALDH1A1 block 12.6µM
COc1ccc(CNC(=O)CN(Cc2ccccc2)C(=O)c2csnn2)cc1	ALDH1A1 block inconclusive, PNC inhibitor inconclusive
CC(C)(C)C1(C)OC(=O)C(=Cc2ccc(OCC(=O)Nc3ccccc3)cc2)C(=O)O1 (stereo unspecified)	HPGD inh inconclusive
Cc1nonc1CN(C)C(=O)CC1C(=O)NCCN1Cc1ccccc1C(F)(F)F (stereo unspecified)	none (no result: HPGD inh, PNC inhibitor)
CCC(CO)NCc1sccc1C (stereo unspecified)	ALDH1A1 block 20µM (no result: HPGD inh, PNC inhibitor)
CCCOc1ccc(CNCCCOCC)cc1OC	none (no result: HPGD inh, PNC inhibitor)
O=C(Nc1ccc2c(c1)ncn2-c1ccccc1)c1ccco1	ALDH1A1 block inconclusive, HPGD inh 32µM
CCOC(=O)COc1ccc2nsnc2c1Cl	ALDH1A1 block inconclusive, HPGD inh inconclusive
